“And” between values parts separate entries of the source, which are not always exact repeats. Equal values may be shown once. The source made the active and inactive calls. A call without a number means that no potency is given here. Unless noted, the call rests on the fitted dose curve; in most records, active means well fitted inhibition curve with a large enough effect; inconclusive means small, poorly fitted or top-dose-only effect; inactive means flat fitted curve, though single readings scatter.
What was measured:
[1] = biological target: Ubiquitin carboxyl-terminal hydrolase 1 (Homo sapiens) (UniProt O94782); assay: Inhibitors of USP1/UAF1: Pilot qHTS (AID 504865); further: nearly all actives have a fitted effect of over 35% in size; further: potency means the concentration at half of the fitted maximal effect
In short: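 1nM USP1/UAF1 + cpd, 15 min RT; start w/ Ub-Rho 150nM final; kinetic FL 480/540 nm, 6 reads q60 s. Buffer 50mM HEPES pH 7.8, 0.5mM EDTA, 1mM TCEP, 0.01% Tween-20, 0.1 mg/ml BSA.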

[2] = biological target: Estrogen receptor (Homo sapiens) (UniProt P03372); assay: qHTS assay for small molecule antagonists of estrogen receptor alpha signaling (AID 588513; active means well fitted curve in the direction sought with a large enough effect in the signal ratio, with a control signal flat, not every such curve was filed as active; inconclusive means small, poorly fitted or top-dose-only effect, or effect the other way, or a change in a side signal; inactive means no such curve, though single readings can be large or run the other way; the % refers to the signal ratio; further: potency means the concentration at half of the fitted maximal effect)
In short: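 Beta-lactamase reporter, antagonist mode, HEK 293 GripTite cells; 0.5nM E2 stimulus, 18 h, 37 C; CCF4 dye 2 h RT; fluorescence. IC50 and efficacy from Hill fits, normalized to E2 and DMSO.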

[3] = biological target: Androgen receptor (Homo sapiens) (UniProt P10275); assay: qHTS assay for small molecule agonists of androgen receptor signaling (AID 588515; active means well fitted curve in the direction sought with a large enough effect in the signal ratio, with a control signal flat; inconclusive means small, poorly fitted or top-dose-only effect, or effect the other way, or a change in a side signal; inactive means no such curve, though single readings can be large or run the other way; the % refers to the signal ratio); settings: AR-UAS-bla HEK293, beta-lactamase ratio, agonist 16 h; stronger effect = higher value
In short: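 Stimulation of an AR-responsive β-lactamase reporter in GripTite HEK293 cells was measured after 16 h compound exposure at 37 °C, via CCF4 fluorescence after 2 h RT. EC50 from Hill fits, normalized to R1881 at 30 nM.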

[4] = biological target: Bile acid receptor (Homo sapiens) (UniProt Q96RI1); assay: qHTS assay for small molecule antagonists of farnesoid X receptor signaling (AID 588526; calls by dose curve)
In short: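 Beta-lactamase reporter antagonist mode: HEK293T FXR-UAS-bla cells, titrated compound, CDCA stimulation, 16 h 37 C, CCF4 dye 2 h RT. Data normalized to CDCA 50 uM and DMSO; Hill-fit IC50.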

[5] = biological target: Glucocorticoid receptor (Homo sapiens) (UniProt P04150); assay: qHTS assay for small molecule agonists of glucocorticoid receptor signaling (AID 588532; active means well fitted curve in the direction sought with a large enough effect in the signal ratio, with a control signal flat; inconclusive means small, poorly fitted or top-dose-only effect, or a change in a side signal; inactive means no such curve, though single readings can be large or run the other way; the % refers to the signal ratio); settings: HeLa MMTV-bla, beta-lactamase ratio, agonist, 18 h; stronger effect = higher value; percent of dexamethasone control, DMSO zero
In short: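 Agonist-mode qHTS: GRE-driven beta-lactamase in HeLa cells exposed 18 h to titrated compounds (up to 92 uM), then CCF4 ratio read after 2 h at RT; Hill-fitted EC50, efficacy relative to 0.1 uM dexamethasone.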

[6] = biological target: Glucocorticoid receptor (Homo sapiens) (UniProt P04150); assay: qHTS assay for small molecule antagonists of glucocorticoid receptor signaling (AID 588533; active means well fitted inhibition curve with a large enough effect in the signal ratio, with a control signal flat, not every such curve was filed as active; inconclusive means small, poorly fitted or top-dose-only effect, or effect the other way, or a change in a side signal; the % refers to the signal ratio;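 further: cells stimulated with 2 nM dexamethasone as agonist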)
In short: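 Antagonist-mode qHTS: compound titrations added to GRE-bla HeLa cells, then dexamethasone 2 nM final; 18 h, 37 C. CCF4 FRET fluorescence normalized to dexamethasone and DMSO; IC50 from Hill fit.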

[7] = qHTS assay for small molecule antagonists of peroxisome proliferator-activated receptor delta signaling (AID 588535); settings: HEK293T PPARd-UAS-bla, beta-lactamase FRET ratio, 18 h; 460 nm channel;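 further: cells co-treated with a PPAR-delta agonist as stimulator during compound exposure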
In short: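 Titrations were run on PPAR-delta-UAS-bla HEK293T cells in charcoal/dextran-stripped serum, incubated 18 h at 37 C. CCF4 fluorescence (460/530 nm) after 2 h RT; Hill equation yields IC50 and maximal response.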

[8] = biological target: Estrogen receptor (Homo sapiens) (UniProt P03372); assay: qHTS assay for small molecule agonists of estrogen receptor alpha signaling (AID 588514; calls by dose curve; further: nearly all actives have a fitted effect of over 70% in size; further: potency means the concentration at half of the fitted maximal effect)
In short: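 EC50 and efficacy came from Hill fits of beta-lactamase reporter signal (CCF4 dye, 2 h at room temperature) scaled between DMSO and 20 nM 17-beta-estradiol. Agonist mode: HEK293 ER-alpha-UAS-bla cells in charcoal/dextran-stripped serum medium, 18 h compound exposure at 37 C.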

[9] = biological target: DNA dC->dU-editing enzyme APOBEC-3G (Homo sapiens) (UniProt Q9HC16); assay: qHTS for inhibitors of Vif-A3G interactions: Validation (AID 588379)
In short: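 Yellow fluorescence (Ex 488, Em 500-530) of Vif-coexpressing HeLa A3G-eYFP cells, scanned by Acumen cytometer, reports blocked A3G degradation. Cells plated at 700/well overnight at 37 deg C before compound addition, then a further overnight compound incubation at 37 deg C.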

[10] = biological target: Androgen receptor (Homo sapiens) (UniProt P10275); assay: qHTS assay for small molecule antagonists of androgen receptor signaling (AID 588516; active means well fitted curve in the direction sought with a large enough effect in the signal ratio, with a control signal flat, not every such curve was filed as active; inconclusive means small, poorly fitted or top-dose-only effect, or effect the other way, or a change in a side signal; inactive means no such curve, though single readings can be large or run the other way; the % refers to the signal ratio)
In short: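 HEK293 AR-UAS-bla cells, 10% dialyzed FBS medium; cpd titration + R1881 10 nM final, 16 h 37 C; CCF4 2 h RT; FRET ratio; IC50/efficacy via Hill fit.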

Chain of DNA dC->dU-editing enzyme APOBEC-3G (Homo sapiens) (Q9HC16 whole entry, looked up): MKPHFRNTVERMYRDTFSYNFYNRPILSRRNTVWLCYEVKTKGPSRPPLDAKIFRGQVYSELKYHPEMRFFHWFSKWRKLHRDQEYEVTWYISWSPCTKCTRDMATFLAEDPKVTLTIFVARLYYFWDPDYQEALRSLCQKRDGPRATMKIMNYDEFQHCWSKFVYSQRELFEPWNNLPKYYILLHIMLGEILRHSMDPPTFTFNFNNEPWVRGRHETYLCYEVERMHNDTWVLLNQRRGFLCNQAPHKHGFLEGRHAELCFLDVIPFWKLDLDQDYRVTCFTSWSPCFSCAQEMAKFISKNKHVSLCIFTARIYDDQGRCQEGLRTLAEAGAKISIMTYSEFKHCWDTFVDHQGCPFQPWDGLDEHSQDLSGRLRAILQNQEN
Chain of Glucocorticoid receptor (Homo sapiens) (P04150 whole entry, looked up): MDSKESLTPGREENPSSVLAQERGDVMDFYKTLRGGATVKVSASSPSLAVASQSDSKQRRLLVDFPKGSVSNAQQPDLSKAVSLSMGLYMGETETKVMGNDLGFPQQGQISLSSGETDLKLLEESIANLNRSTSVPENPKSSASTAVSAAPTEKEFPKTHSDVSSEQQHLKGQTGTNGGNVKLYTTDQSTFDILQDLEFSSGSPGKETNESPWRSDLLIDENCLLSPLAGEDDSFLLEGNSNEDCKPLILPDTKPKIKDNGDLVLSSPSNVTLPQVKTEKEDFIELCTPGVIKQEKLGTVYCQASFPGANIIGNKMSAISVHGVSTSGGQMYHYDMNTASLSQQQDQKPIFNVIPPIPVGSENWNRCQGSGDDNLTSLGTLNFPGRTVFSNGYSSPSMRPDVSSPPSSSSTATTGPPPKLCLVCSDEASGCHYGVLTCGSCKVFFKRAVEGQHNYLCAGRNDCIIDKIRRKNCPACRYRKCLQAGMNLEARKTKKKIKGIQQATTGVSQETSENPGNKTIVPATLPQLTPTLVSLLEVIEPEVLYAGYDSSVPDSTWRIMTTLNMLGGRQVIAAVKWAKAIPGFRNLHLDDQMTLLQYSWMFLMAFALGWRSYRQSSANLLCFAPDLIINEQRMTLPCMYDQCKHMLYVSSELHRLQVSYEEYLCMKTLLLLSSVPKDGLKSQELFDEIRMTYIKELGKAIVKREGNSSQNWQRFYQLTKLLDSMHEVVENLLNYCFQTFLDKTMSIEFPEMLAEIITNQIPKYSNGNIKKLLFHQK
Chain of Ubiquitin carboxyl-terminal hydrolase 1 (Homo sapiens) (O94782 whole entry, looked up): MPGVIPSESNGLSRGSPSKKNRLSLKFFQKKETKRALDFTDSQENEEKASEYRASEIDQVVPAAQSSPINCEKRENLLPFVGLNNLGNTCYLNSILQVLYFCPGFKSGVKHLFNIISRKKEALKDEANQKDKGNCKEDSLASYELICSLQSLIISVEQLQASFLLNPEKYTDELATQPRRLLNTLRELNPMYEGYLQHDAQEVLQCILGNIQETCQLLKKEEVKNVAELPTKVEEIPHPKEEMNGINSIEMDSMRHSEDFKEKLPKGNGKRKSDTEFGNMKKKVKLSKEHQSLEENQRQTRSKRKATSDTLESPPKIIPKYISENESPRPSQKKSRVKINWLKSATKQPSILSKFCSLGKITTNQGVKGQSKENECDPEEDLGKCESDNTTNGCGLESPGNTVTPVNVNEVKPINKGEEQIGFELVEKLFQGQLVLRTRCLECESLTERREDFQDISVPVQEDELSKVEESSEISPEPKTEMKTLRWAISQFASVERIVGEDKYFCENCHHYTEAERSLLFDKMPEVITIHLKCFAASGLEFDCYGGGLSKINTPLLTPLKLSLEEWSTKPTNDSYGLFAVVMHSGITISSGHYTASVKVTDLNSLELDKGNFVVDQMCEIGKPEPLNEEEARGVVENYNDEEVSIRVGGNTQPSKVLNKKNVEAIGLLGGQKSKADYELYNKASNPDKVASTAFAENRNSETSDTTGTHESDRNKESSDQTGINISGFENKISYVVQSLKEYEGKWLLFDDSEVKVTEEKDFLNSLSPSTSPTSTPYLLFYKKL
Chain of Bile acid receptor (Homo sapiens) (Q96RI1 whole entry, looked up): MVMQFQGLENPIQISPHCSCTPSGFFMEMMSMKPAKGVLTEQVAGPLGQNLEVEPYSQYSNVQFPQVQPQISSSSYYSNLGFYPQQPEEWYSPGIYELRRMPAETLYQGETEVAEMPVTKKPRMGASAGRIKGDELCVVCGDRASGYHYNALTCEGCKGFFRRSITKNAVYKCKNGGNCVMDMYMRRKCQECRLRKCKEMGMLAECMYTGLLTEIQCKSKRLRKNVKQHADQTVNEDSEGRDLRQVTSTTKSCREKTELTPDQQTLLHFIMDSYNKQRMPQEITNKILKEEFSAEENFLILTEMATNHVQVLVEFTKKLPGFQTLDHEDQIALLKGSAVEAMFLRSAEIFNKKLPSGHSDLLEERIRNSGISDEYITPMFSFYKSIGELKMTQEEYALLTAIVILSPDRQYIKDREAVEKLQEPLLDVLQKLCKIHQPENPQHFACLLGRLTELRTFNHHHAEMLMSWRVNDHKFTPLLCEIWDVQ
Chain of Estrogen receptor (Homo sapiens) (P03372 whole entry, looked up): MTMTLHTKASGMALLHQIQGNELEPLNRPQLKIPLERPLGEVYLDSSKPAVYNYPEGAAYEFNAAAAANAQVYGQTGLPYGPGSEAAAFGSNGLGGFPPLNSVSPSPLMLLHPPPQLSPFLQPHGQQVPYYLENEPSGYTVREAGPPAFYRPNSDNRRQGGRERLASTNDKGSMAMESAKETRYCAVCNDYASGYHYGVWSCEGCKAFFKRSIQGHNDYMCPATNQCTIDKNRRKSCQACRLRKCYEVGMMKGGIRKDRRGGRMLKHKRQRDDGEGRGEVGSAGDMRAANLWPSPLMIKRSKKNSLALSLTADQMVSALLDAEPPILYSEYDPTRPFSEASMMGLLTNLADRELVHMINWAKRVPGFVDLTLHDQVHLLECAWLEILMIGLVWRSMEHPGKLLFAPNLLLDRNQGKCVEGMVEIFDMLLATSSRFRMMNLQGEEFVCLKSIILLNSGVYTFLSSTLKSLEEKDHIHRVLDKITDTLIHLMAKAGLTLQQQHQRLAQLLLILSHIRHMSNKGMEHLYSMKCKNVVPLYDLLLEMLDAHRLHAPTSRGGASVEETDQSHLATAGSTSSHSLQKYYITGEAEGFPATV
Chain of Androgen receptor (Homo sapiens) (P10275 whole entry, looked up): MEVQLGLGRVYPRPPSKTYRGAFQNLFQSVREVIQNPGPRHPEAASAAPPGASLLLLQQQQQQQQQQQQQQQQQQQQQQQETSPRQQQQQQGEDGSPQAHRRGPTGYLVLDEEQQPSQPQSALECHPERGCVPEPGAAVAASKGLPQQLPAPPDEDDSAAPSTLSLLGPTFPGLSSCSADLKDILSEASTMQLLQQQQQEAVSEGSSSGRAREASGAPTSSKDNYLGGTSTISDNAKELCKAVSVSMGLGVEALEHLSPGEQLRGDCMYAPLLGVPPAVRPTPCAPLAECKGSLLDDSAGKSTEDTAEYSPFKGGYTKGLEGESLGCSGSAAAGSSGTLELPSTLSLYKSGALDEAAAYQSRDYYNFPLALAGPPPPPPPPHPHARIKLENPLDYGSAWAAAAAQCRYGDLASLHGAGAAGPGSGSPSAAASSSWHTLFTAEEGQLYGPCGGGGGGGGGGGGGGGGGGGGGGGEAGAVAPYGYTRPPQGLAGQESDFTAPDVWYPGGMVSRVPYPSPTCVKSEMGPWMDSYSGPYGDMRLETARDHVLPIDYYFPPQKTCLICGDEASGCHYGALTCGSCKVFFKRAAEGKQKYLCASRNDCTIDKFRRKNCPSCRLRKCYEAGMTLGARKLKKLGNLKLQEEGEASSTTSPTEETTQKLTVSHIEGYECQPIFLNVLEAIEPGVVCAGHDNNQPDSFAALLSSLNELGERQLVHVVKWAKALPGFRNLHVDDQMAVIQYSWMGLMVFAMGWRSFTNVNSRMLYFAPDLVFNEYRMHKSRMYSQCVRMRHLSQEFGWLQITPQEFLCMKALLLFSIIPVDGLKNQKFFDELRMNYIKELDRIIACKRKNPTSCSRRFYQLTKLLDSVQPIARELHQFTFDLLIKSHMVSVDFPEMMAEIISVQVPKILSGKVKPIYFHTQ

Structure (SMILES): COc1ccc(C(=O)c2ccccc2)c(O)c1
- Potency [1]: inactive
- Potency [2]: inactive
- activation [3]: 0.242% (inactive) and -6.84% (inactive)
- outcome [4]: inactive
- activation [5]: 4.95% (inactive) and -5.72% (inactive)
- outcome [6]: inactive
- max response [7]: -3.7% and 9.95%

Structure (SMILES): CCCCCCCCOc1ccc(C(=O)c2ccccc2)c(O)c1
- Potency [1]: inactive
- Potency [8]: inactive
- max response [7]: 16.2%

Structure (SMILES): O=c1[nH]c(=O)n([C@H]2C[C@H](O)[C@@H](CO)O2)cc1F
- Potency [1]: inactive
- outcome [9]: inactive

Structure (SMILES): CCOc1ccccc1C(N)=O
- Potency [1]: inactive
- Potency [2]: inactive
- Potency [8]: inactive
- activation [3]: -4.07% (inactive)
- outcome [4]: inactive
- activation [5]: -1.86% (inactive)
- outcome [6]: inactive
- max response [7]: -16.5%

Structure (SMILES): COc1ccc(C(Cl)=C(c2ccc(OC)cc2)c2ccc(OC)cc2)cc1
- Potency [1]: inactive
- Potency [2]: 1.58 µM [inconclusive] (active)
- Potency [8]: inactive
- activation [5]: 2.85% (inactive)
- outcome [6]: inactive
- max response [7]: 23%

Structure (SMILES): O=C(c1ccc(F)cc1)C1CCN(CCn2c(=S)[nH]c3ccccc3c2=O)CC1
- Potency [1]: inactive
- outcome [9]: inactive

Structure (SMILES): CNCCCCOc1ccccc1Cc1ccccc1
- outcome [9]: inactive

Structure (SMILES): C/C=C/c1ccc(O)c(OC)c1
- Potency [1]: inactive
- Potency [2]: inactive
- Potency [8]: inactive
- max response [7]: 10.7% and 20%

Structure (SMILES): CO[C@]12C[C@@H](COC(=O)c3cncc(Br)c3)CN(C)[C@@H]1Cc1cn(C)c3cccc2c13
- Potency [1]: inactive
- outcome [9]: inactive

Structure (SMILES): CCCCCCCC/C=C\CCCCCCCCN
- Potency [1]: inactive
- Potency [2]: inactive
- Potency [8]: inactive
- max response [7]: -29.2%

Structure (SMILES): CCCCCCCCCCCCCCCC(=O)O
- outcome [6]: inactive

Structure (SMILES): CN(C)CCC[C@@]1(c2ccc(F)cc2)OCc2cc(C#N)ccc21
- Potency [1]: inactive
- outcome [9]: inactive

Structure (SMILES): Cc1ncc(CO)c(C=O)c1O
- Potency [1]: inactive
- outcome [9]: inactive

Structure (SMILES): Oc1ccc(Cl)cc1Cc1cc(Cl)ccc1O
- Potency [8]: inactive
- activation [5]: -2.26% (inactive) and 2.38% (inactive)

Structure (SMILES): CCCCOC(=O)CC(CC(=O)OCCCC)(OC(C)=O)C(=O)OCCCC
- outcome [4]: inactive
- outcome [6]: inactive
- max response [7]: 0.806%

Structure (SMILES): Oc1c(Cl)cc(Cl)c(Cl)c1Cc1c(O)c(Cl)cc(Cl)c1Cl
- Potency [1]: 79.4 µM (active) and 31.6 µM (active)
- activation [5]: -7.2% (inactive) and -4.02% (inactive)

Structure (SMILES): C#C[C@]1(O)CC[C@H]2[C@@H]3CCC4=Cc5oncc5C[C@]4(C)[C@H]3CC[C@@]21C
- Potency [1]: inactive
- Potency [8]: 3.16 µM (active)
- activation [5]: -5.91% (inactive)

Structure (SMILES): CCCN(CCC)S(=O)(=O)c1ccc(C(=O)O)cc1
- Potency [1]: inactive
- activation [3]: -5.06% (inactive) and 5.71% (inactive)
- Potency [10]: inactive
- outcome [4]: inactive
- activation [5]: 0.219% (inactive) and 1.81% (inactive)
- outcome [6]: inactive
- max response [7]: 32.2% and 48.9%

Structure (SMILES): CCCCCCCCCCCCCCCCO
- Potency [2]: inactive
- Potency [8]: inactive
- activation [5]: -8.72% (inactive)
- outcome [6]: inactive
- max response [7]: -7.5%

Structure (SMILES): COc1cc([C@H]2Oc3cc([C@H]4Oc5cc(O)cc(O)c5C(=O)[C@@H]4O)ccc3O[C@@H]2CO)ccc1O
- Potency [1]: inactive
- Potency [2]: inactive
- outcome [4]: inactive
- activation [5]: -3.21% (inactive)

Structure (SMILES): NC(=O)c1ccccc1O
- Potency [1]: inactive
- Potency [2]: inactive
- Potency [8]: inactive
- activation [5]: 9.52% (inactive)
- outcome [6]: inactive
- max response [7]: 7.67%

Structure (SMILES): c1ccc(-c2nc[nH]c2-c2ccccc2)cc1
- Potency [1]: inactive

Structure (SMILES): C=C[C@@]1(C)CC(=O)[C@]2(O)[C@@]3(C)[C@@H](O)CCC(C)(C)[C@@H]3[C@H](O)[C@H](OC(C)=O)[C@@]2(C)O1
- Potency [1]: inactive
- activation [5]: 3.9% (inactive)
- outcome [6]: inactive

Structure (SMILES): COc1ccccc1N1CCN(CCCCNC(=O)c2ccc(-c3ccc(C(C)=O)cc3)cc2)CC1
- Potency [1]: inactive
- outcome [9]: inactive

Structure (SMILES): O=C1C(O)=C(O)C(=O)C(O)=C1O
- Potency [1]: 50.1 µM (active)

Structure (SMILES): OC[C@H]1O[C@@H]2O[C@H]3[C@H](O)[C@@H](O)[C@@H](O[C@H]4[C@H](O)[C@@H](O)[C@@H](O[C@H]5[C@H](O)[C@@H](O)[C@@H](O[C@H]6[C@H](O)[C@@H](O)[C@@H](O[C@H]7[C@H](O)[C@@H](O)[C@@H](O[C@H]8[C@H](O)[C@@H](O)[C@@H](O[C@H]1[C@H](O)[C@H]2O)O[C@@H]8CO)O[C@@H]7CO)O[C@@H]6CO)O[C@@H]5CO)O[C@@H]4CO)O[C@@H]3CO
- Potency [1]: inactive
- activation [5]: -6.02% (inactive)

Structure (SMILES): CCN(CC)CCOc1ccc2c(c1)C(=O)c1cc(OCCN(CC)CC)ccc1-2
- Potency [1]: inactive

Structure (SMILES): CN1CCC[C@@H]1CCO[C@](C)(c1ccccc1)c1ccc(Cl)cc1
- Potency [1]: inactive
- outcome [9]: inactive

Structure (SMILES): CN(C)C(=O)Nc1ccc(Cl)c(Cl)c1
- Potency [1]: inactive
- Potency [2]: inactive
- Potency [8]: inactive
- activation [3]: 0.958% (inactive)
- Potency [10]: inactive
- activation [5]: -4.05% (inactive)
- outcome [6]: inactive
- max response [7]: 4.49%

Structure (SMILES): O=C(O)c1ccc(S(=O)(=O)N(Cl)Cl)cc1
- Potency [1]: inactive
- Potency [2]: inactive
- Potency [8]: inactive
- outcome [4]: inactive
- outcome [6]: inactive

Structure (SMILES): Cl/C(=C\n1cncn1)c1ccc(Cl)cc1Cl
- Potency [1]: inactive
- outcome [9]: inactive

Source: PubChem BioAssay (NCATS)
